About 410 targets per protein were measured; listed, in parts, are those with the strongest signals and a random draw of the rest.
What was measured:
Experiment in all cases: glycan array binding signal (z-score within array); higher = stronger binding
[1] = system: Fuc(a1-2)[Gal(a1-3)]Gal(b1-4)GlcNAc(b1-3)[Fuc(a1-2)[Gal(a1-3)]Gal(b1-4)GlcNAc(b1-6)]GalNAc; settings: glycan notation: IUPAC condensed, linker removed
Outline: (§1)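 Columns mapping to the same glycan were averaged after glycan names were converted to IUPAC-condensed notation. The data come from 3228 arrays in the Consortium for Functional Glycomics database, limited to those with an available protein sequence. Binding is reported as a within-array Z-score averaged across arrays of one protein sequence and across linkers.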

[2] = system: Fuc(a1-2)[GalNAc(a1-3)]Gal(b1-3)GlcNAc(b1-2)Man(a1-3)[Fuc(a1-2)[GalNAc(a1-3)]Gal(b1-3)GlcNAc(b1-2)Man(a1-6)]Man(b1-4)GlcNAc(b1-4)GlcNAc; settings: glycan notation: IUPAC condensed, linker removed
Outline: as §1

[3] = system: Fuc(a1-2)[GalNAc(a1-3)]Gal(b1-4)GlcNAc(b1-2)Man; settings: glycan notation: IUPAC condensed, linker removed
Outline: as §1

[4] = system: Fuc(a1-2)[GalNAc(a1-3)]Gal(b1-4)GlcNAc(b1-6)GalNAc; settings: glycan notation: IUPAC condensed, linker removed
Outline: as §1

[5] = system: Fuc(a1-2)[Gal(a1-3)]Gal(b1-4)Glc; settings: glycan notation: IUPAC condensed, linker removed
Outline: as §1

[6] = system: Fuc(a1-2)[Gal(a1-4)]Gal(b1-4)GlcNAc; settings: glycan notation: IUPAC condensed, linker removed; mutation: R125K
Outline: as §1

[7] = system: Fuc(a1-2)[GalNAc(a1-3)]Gal(b1-4)GlcNAc(b1-3)Gal(b1-4)GlcNAc; settings: glycan notation: IUPAC condensed, linker removed
Outline: as §1

Fuc(a1-2)[Gal(a1-3)]Gal = settings: glycan notation: IUPAC condensed, linker removed
Outline: as §1

[8] = system: Fuc(a1-2)[Gal(a1-3)]Gal(b1-4)GlcNAc(b1-3)GalNAc; settings: glycan notation: IUPAC condensed, linker removed
Outline: as §1

[9] = system: Fuc(a1-2)[Gal(a1-3)]Gal(b1-4)[Fuc(a1-3)]GlcNAc(b1-3)GalNAc; settings: glycan notation: IUPAC condensed, linker removed
Outline: as §1

Fuc(a1-2)Gal = settings: glycan notation: IUPAC condensed, linker removed
Outline: as §1

Fuc(a1-2)Gal6S(b1-4)Glc = settings: glycan notation: IUPAC condensed, linker removed
Outline: as §1

[10] = system: Fuc(a1-2)[Gal(a1-3)]Gal(b1-3)GlcNAc(b1-2)Man(a1-3)[Fuc(a1-2)[Gal(a1-3)]Gal(b1-3)GlcNAc(b1-2)Man(a1-6)]Man(b1-4)GlcNAc(b1-4)GlcNAc; settings: glycan notation: IUPAC condensed, linker removed
Outline: as §1

[11] = system: Fuc(a1-2)[GalNAc(a1-3)]Gal(b1-3)GlcNAc(b1-6)GalNAc; settings: glycan notation: IUPAC condensed, linker removed
Outline: as §1

[12] = system: Fuc(a1-2)[Gal(a1-3)]Gal(b1-4)GlcNAc(b1-2)Man(a1-3)[Fuc(a1-2)[Gal(a1-3)]Gal(b1-4)GlcNAc(b1-2)Man(a1-6)]Man(b1-4)GlcNAc(b1-4)[Fuc(a1-6)]GlcNAc; settings: glycan notation: IUPAC condensed, linker removed
Outline: as §1

[13] = system: Fuc(a1-2)[GalNAc(a1-3)]Gal(b1-4)GlcNAc(b1-3)GalNAc; settings: glycan notation: IUPAC condensed, linker removed
Outline: as §1

[14] = system: Fuc(a1-2)[GalNAc(a1-3)]Gal(b1-3)GlcNAc; settings: glycan notation: IUPAC condensed, linker removed
Outline: as §1

[15] = system: Fuc(a1-2)[GalNAc(a1-3)]Gal(b1-3)GlcNAc(b1-3)GalNAc; settings: glycan notation: IUPAC condensed, linker removed
Outline: as §1

[16] = system: Fuc(a1-2)[GalNAc(a1-3)]Gal(b1-4)GlcNAc(b1-2)Man(a1-3)[Fuc(a1-2)[GalNAc(a1-3)]Gal(b1-4)GlcNAc(b1-2)Man(a1-6)]Man(b1-4)GlcNAc(b1-4)GlcNAc; settings: glycan notation: IUPAC condensed, linker removed
Outline: as §1

[17] = system: Fuc(a1-2)[GalNAc(a1-3)]Gal(b1-4)GlcNAc(b1-3)Gal(b1-4)GlcNAc(b1-3)Gal(b1-4)GlcNAc; settings: glycan notation: IUPAC condensed, linker removed
Outline: as §1

Chain of PILRb (Mus musculus), Q2YSF2 (Q2YSF2 entry or part of it): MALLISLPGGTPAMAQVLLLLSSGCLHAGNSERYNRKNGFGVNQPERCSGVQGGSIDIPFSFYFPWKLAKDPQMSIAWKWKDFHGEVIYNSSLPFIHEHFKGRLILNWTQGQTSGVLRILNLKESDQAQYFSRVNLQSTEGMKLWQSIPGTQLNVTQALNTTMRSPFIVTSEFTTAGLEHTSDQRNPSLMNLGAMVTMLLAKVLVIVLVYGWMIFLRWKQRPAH
Chain of CHI3L1 (Homo sapiens), P36222 (P36222 whole entry): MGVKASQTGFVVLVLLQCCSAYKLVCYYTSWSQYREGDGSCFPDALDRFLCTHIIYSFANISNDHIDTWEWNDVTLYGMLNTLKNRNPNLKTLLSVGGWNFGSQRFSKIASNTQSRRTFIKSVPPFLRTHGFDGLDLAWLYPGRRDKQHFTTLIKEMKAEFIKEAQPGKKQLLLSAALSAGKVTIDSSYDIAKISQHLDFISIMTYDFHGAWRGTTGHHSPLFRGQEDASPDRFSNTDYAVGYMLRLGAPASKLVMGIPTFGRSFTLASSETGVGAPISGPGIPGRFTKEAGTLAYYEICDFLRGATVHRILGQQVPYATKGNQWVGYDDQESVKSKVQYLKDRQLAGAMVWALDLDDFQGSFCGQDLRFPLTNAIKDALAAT
Chain of Avaren (Actinomycete K97) (chain, as listed by the source): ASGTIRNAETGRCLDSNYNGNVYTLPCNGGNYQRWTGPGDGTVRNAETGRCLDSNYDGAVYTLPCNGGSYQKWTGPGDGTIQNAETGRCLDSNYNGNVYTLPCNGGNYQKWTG
Chain of Aggrecan (Rattus norvegicus), NP_071526 (chain, as listed by the source): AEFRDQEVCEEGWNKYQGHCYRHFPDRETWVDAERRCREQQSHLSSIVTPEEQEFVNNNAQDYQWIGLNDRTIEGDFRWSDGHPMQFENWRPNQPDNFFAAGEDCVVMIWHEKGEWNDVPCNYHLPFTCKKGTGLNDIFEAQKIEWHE
Chain of PILRa (Mus musculus), Q2YSF3 (Q2YSF3 entry or part of it): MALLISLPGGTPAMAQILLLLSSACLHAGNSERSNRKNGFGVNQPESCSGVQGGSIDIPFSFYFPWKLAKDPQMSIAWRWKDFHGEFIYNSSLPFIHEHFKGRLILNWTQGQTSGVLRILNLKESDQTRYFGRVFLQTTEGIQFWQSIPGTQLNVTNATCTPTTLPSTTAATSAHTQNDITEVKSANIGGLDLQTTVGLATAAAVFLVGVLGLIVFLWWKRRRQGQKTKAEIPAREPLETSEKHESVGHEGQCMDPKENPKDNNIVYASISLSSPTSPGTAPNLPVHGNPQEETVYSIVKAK
Chain of 6RG (Lolium perenne), B9U140 (B9U140 entry or part of it): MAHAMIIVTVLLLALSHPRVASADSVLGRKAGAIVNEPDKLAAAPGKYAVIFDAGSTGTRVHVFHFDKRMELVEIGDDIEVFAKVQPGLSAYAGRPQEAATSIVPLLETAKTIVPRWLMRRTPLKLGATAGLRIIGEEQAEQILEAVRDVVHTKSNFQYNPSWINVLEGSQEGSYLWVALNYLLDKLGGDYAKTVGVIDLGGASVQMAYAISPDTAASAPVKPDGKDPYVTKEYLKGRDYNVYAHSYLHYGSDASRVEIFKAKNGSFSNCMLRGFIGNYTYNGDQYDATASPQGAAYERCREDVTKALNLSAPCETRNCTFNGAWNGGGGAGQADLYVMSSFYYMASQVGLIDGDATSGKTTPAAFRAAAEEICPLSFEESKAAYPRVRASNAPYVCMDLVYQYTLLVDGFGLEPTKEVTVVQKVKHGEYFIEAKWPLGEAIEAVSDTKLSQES
Chain of Regenerating Gene IV (Homo sapiens), Q9BYZ8 (Q9BYZ8 whole entry, looked up): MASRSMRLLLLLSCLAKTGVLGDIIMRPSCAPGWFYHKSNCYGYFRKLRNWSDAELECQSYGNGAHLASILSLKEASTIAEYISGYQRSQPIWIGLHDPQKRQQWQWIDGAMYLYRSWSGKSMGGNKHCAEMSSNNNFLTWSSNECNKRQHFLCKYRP
Chain of SRLC (Mus musculus), Q8VIF6 (Q8VIF6 other isoform, or with tags, fused parts or gaps): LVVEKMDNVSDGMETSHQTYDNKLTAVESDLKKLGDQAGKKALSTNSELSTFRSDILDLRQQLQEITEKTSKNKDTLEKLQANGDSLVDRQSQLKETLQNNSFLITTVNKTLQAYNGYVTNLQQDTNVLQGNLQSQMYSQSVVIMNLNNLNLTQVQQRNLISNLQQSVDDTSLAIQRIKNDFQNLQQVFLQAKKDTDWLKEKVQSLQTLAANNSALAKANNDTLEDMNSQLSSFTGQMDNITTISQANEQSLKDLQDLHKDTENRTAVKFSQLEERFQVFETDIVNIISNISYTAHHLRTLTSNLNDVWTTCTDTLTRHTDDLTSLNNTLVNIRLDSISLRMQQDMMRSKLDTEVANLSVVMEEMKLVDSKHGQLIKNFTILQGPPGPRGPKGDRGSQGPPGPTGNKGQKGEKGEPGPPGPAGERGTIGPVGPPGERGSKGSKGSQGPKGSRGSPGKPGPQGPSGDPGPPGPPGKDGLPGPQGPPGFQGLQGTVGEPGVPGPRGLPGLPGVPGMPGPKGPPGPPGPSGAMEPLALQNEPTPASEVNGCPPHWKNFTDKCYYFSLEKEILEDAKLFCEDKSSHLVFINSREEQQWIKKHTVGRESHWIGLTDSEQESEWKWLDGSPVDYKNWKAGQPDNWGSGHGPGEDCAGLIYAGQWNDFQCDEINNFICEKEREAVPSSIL
Chain of 6RG (Lolium perenne) (chain, as listed by the source): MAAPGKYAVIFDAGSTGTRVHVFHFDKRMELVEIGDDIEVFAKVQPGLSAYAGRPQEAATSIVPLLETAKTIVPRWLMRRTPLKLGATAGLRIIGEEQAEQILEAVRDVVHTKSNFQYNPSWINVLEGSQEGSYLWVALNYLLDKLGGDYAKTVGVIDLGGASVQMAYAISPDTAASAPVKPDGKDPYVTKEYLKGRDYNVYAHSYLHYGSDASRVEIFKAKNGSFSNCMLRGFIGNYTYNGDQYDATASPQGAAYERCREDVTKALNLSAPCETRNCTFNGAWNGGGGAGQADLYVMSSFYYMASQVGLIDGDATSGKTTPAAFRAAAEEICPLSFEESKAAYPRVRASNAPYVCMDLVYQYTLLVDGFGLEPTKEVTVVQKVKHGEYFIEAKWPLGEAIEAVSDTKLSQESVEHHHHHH
Chain of Neurocan (Homo sapiens), O14594 (O14594 other isoform, or with tags, fused parts or gaps): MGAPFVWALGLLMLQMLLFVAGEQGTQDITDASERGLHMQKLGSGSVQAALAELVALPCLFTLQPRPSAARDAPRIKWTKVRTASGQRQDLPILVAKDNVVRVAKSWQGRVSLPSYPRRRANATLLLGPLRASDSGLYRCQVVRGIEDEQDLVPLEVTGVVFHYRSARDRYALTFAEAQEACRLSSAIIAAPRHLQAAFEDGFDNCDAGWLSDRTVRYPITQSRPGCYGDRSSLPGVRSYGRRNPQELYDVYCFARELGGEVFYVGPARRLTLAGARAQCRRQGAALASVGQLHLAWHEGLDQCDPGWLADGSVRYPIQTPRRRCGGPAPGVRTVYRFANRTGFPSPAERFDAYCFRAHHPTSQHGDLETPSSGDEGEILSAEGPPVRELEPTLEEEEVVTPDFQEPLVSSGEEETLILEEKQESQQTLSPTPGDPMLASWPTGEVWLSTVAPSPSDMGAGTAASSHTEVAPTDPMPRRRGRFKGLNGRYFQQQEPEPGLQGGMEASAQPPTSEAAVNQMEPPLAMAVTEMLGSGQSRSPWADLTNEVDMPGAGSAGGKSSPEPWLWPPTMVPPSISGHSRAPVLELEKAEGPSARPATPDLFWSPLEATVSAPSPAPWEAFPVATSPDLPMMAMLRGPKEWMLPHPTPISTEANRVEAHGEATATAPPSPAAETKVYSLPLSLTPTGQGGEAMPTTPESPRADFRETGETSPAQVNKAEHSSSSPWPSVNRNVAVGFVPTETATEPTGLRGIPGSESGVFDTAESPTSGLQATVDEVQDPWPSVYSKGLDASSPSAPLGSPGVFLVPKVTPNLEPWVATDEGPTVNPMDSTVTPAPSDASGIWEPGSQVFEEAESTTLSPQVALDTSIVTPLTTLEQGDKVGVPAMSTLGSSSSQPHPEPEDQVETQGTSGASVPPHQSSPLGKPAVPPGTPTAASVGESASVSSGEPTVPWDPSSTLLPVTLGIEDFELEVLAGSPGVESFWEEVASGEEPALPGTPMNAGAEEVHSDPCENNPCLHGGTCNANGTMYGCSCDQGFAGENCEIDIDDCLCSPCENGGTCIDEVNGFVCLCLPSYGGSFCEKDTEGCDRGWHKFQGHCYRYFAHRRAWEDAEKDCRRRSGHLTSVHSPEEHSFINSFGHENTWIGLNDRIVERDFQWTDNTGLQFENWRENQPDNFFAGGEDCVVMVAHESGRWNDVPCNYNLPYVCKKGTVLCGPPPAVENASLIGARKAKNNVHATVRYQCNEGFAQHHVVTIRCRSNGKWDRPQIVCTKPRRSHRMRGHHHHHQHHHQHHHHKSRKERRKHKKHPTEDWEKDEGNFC

Substance: MpAFP RI GFP (Marinomonas primoryensis)
- glycan array binding signal (z-score) [1]: -0.23
- glycan array binding signal (z-score) [2]: -0.022
- glycan array binding signal (z-score) [3]: -0.489
- glycan array binding signal (z-score) [4]: -0.439

Substance: Siglec-8 (Homo sapiens), Q9NYZ4
- glycan array binding signal (z-score) ([1]; mutation: R125K): 2.31
- glycan array binding signal (z-score) [5]: 0.008
- glycan array binding signal (z-score) [6]: -0.066
- glycan array binding signal (z-score) ([7]; mutation: R125K): -0.346
- glycan array binding signal (z-score) ([4]; mutation: R125K): -0.119

Substance: SRLC (Mus musculus), Q8VIF6
- glycan array binding signal (z-score) (Fuc(a1-2)[Gal(a1-3)]Gal): -0.233

Substance: PILRa (Mus musculus), Q2YSF3
- glycan array binding signal (z-score) [8]: -0.185
- glycan array binding signal (z-score) [9]: 0.044

Substance: Aggrecan (Rattus norvegicus), NP_071526
- glycan array binding signal (z-score) (Fuc(a1-2)[Gal(a1-3)]Gal): -0.088
- glycan array binding signal (z-score) [2]: -0.131

Substance: 6RG (Lolium perenne)
- glycan array binding signal (z-score) (Fuc(a1-2)Gal): -0.033

Substance: Avaren (Actinomycete K97)
- glycan array binding signal (z-score) (Fuc(a1-2)Gal6S(b1-4)Glc): -0.124
- glycan array binding signal (z-score) [10]: -0.036
- glycan array binding signal (z-score) [11]: -0.139

Substance: CHI3L1 (Homo sapiens), P36222
- glycan array binding signal (z-score) [12]: -0.116
- glycan array binding signal (z-score) [9]: -0.1
- glycan array binding signal (z-score) [11]: -0.064
- glycan array binding signal (z-score) [7]: -0.12
- glycan array binding signal (z-score) [13]: -0.124

Substance: 6RG (Lolium perenne), B9U140
- glycan array binding signal (z-score) [14]: -0.169

Substance: PILRb (Mus musculus), Q2YSF2
- glycan array binding signal (z-score) [5]: -0.137
- glycan array binding signal (z-score) [9]: 3.94
- glycan array binding signal (z-score) [15]: 1.35
- glycan array binding signal (z-score) [16]: -0.328
- glycan array binding signal (z-score) [17]: -0.069

Substance: Neurocan (Homo sapiens), O14594
- glycan array binding signal (z-score) [9]: 0.513

Substance: Regenerating Gene IV (Homo sapiens), Q9BYZ8
- glycan array binding signal (z-score) (Fuc(a1-2)Gal): 0.024

Reference: the supplement of paper PMC8728848
